Experimental data taken from PubChem BioAssay (NCI).
About 83,000 compounds went through this panel and 20% of them were active in at least one assay; those are over-represented in the sample as a whole.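 Assay: single dose, 48 h. Readout: percent growth (0 = no net growth; negative = cell death). Active: <10.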 Activity calls are given as the source filed them.

How the values were obtained:
Experiment in all cases: NCI-60 one-dose screen, 48 h (100 = growth as untreated, 0 = no growth, -100 = all killed)
Settings in all cases: 10 µM unless noted
SK-MEL-2 melanoma = test system: SK-MEL-2 melanoma
EKVX NSCLC = test system: EKVX NSCLC
SN12C renal = test system: SN12C renal
UO-31 renal = test system: UO-31 renal
TK-10 renal = test system: TK-10 renal
CAKI-1 renal = test system: CAKI-1 renal
A498 renal = test system: A498 renal
CCRF-CEM leukemia = test system: CCRF-CEM leukemia
MOLT-4 leukemia = test system: MOLT-4 leukemia
ACHN renal = test system: ACHN renal

Measured: growth

CC(C)N1CN2C(=S)NC3C2N(C1)C(=S)N3C (centres undefined)
inactive: SK-MEL-2 melanoma 93.4% | EKVX NSCLC 103% | SN12C renal 97.6% | UO-31 renal 95.9% | TK-10 renal 97.2% | CAKI-1 renal 92.6% | A498 renal 102% | CCRF-CEM leukemia 94.8% | MOLT-4 leukemia 104%

CNC(=O)c1cc(Oc2ccc3c(c2)sc2nc(-c4cc(OC)c(OC)c(OC)c4)cn23)ccn1
inactive: SK-MEL-2 melanoma 54.3% | EKVX NSCLC 50.2% | SN12C renal 53.1% | UO-31 renal 30.3% | TK-10 renal 50.3% | CAKI-1 renal 43.6% | A498 renal 53.7% | CCRF-CEM leukemia 39.4% | MOLT-4 leukemia 18.3%

O=[N+]([O-])c1ccc(S(=O)(=O)N2CCN(C3=NS(=O)(=O)c4ccccc4N3c3ccccc3)CC2)cc1
inactive: SK-MEL-2 melanoma 61.6% | EKVX NSCLC 102% | SN12C renal 114% | UO-31 renal 76.8% | TK-10 renal 118% | CAKI-1 renal 84.6% | A498 renal 105% | CCRF-CEM leukemia 125% | MOLT-4 leukemia 94.9%

CC(O)c1cnc(/C=C2\SC(=S)N(Cc3ccccc3)C2=O)s1 (centres undefined)
active: TK-10 renal -18.5%
inactive: SK-MEL-2 melanoma 69.1% | EKVX NSCLC 98.1% | SN12C renal 95.5% | UO-31 renal 93.5% | CAKI-1 renal 87.8% | A498 renal 104% | CCRF-CEM leukemia 18.8% | MOLT-4 leukemia 58.1%

C=C(C)[C@@H]1CC[C@]2(C(=O)NCCNCCN)CC[C@]3(C)[C@H](CC[C@@H]4[C@@]5(C)C/C(=C/c6ccncc6)C(=O)C(C)(C)[C@@H]5CC[C@]43C)[C@@H]12
inactive: SK-MEL-2 melanoma 108% | EKVX NSCLC 92.2% | SN12C renal 96.5% | UO-31 renal 83.5% | TK-10 renal 118% | ACHN renal 100% | CAKI-1 renal 85.6% | A498 renal 95.7% | CCRF-CEM leukemia 97.1% | MOLT-4 leukemia 82.9%

Nc1c(C(=O)Nc2ccncc2)sc2nc3c(cc12)CCCCCC3
inactive: SK-MEL-2 melanoma 94.2% | EKVX NSCLC 89.2% | SN12C renal 86.4% | UO-31 renal 78.4% | TK-10 renal 90.2% | CAKI-1 renal 98% | A498 renal 54.8% | CCRF-CEM leukemia 68.1% | MOLT-4 leukemia 70.3%

O=C1/C(=C/c2ccc(Cl)c(Cl)c2)CN(C(=O)C(Cl)Cl)C/C1=C\c1ccc(Cl)c(Cl)c1
active: SK-MEL-2 melanoma -3.03% | EKVX NSCLC -61.7% | SN12C renal -76% | UO-31 renal -99.3% | TK-10 renal -50.8% | CAKI-1 renal -74% | A498 renal -91.2% | CCRF-CEM leukemia 4.82% | MOLT-4 leukemia -0.286%

O=C(O)[C@@H]1c2ccccc2-c2ccccc2[C@H]1C(=O)O
inactive: SK-MEL-2 melanoma 123% | EKVX NSCLC 100% | SN12C renal 99.6% | UO-31 renal 66.3% | TK-10 renal 105% | CAKI-1 renal 96.5% | A498 renal 96.6% | CCRF-CEM leukemia 87.1% | MOLT-4 leukemia 107%

CO[C@H]1/C=C(/C)CCC[C@H](C)[C@H](O)[C@@H](C)C(=O)C(C)(C)[C@@H](O)CC(=O)O[C@@H]1/C(C)=C/c1csc(C)n1
active: SK-MEL-2 melanoma -5.73% | A498 renal 2.04%
inactive: EKVX NSCLC 34% | SN12C renal 38.9% | UO-31 renal 21.8% | TK-10 renal 18.8% | CAKI-1 renal 10.8% | CCRF-CEM leukemia 25.7% | MOLT-4 leukemia 14.6%

CC(=O)OCc1nc(C#N)c(N(C)C)o1
inactive: SK-MEL-2 melanoma 88.8% | EKVX NSCLC 90.6% | SN12C renal 97.7% | UO-31 renal 89.9% | TK-10 renal 84.1% | CAKI-1 renal 92.7% | A498 renal 84.7% | CCRF-CEM leukemia 88.2% | MOLT-4 leukemia 97.1%

CCN(CC)c1nc(SCc2ccccc2Cl)ncc1C
inactive: SK-MEL-2 melanoma 118% | EKVX NSCLC 101% | SN12C renal 96.7% | UO-31 renal 102% | TK-10 renal 117% | CAKI-1 renal 88.8% | A498 renal 91.2% | CCRF-CEM leukemia 92.7% | MOLT-4 leukemia 105%

CN(C)CCNC(=O)c1cccc(-c2cnc3ccc(-c4ccc5c(c4)OCO5)nn23)c1
inactive: SK-MEL-2 melanoma 69.8% | EKVX NSCLC 90% | SN12C renal 70.8% | UO-31 renal 36.8% | TK-10 renal 75.9% | CAKI-1 renal 36.8% | A498 renal 90.7% | CCRF-CEM leukemia 75.7%

C=C(C)[C@@H]1CC[C@]2(C(=O)OC)CC[C@]3(C)[C@H](CC[C@@H]4[C@@]5(C)C/C(=C/NC(N)=S)C(=O)C(C)(C)[C@@H]5CC[C@]43C)[C@@H]12
inactive: SK-MEL-2 melanoma 103% | EKVX NSCLC 91.3% | SN12C renal 58.9% | UO-31 renal 73.4% | TK-10 renal 111% | CAKI-1 renal 66.4% | A498 renal 114% | CCRF-CEM leukemia 84.7% | MOLT-4 leukemia 70.3%

COc1ccc(C(=S)N2CCN(c3ccccc3Cl)CC2)cc1OC
inactive: SK-MEL-2 melanoma 101% | EKVX NSCLC 97.4% | SN12C renal 100% | UO-31 renal 104% | TK-10 renal 108% | CAKI-1 renal 91.8% | A498 renal 94.6% | CCRF-CEM leukemia 123% | MOLT-4 leukemia 76.4%

O=C(c1ccc(-c2nc(CSc3nc4ccccc4s3)no2)cc1)N1CCSCC1
active: MOLT-4 leukemia -1.49%
inactive: SK-MEL-2 melanoma 45.7% | EKVX NSCLC 47.1% | SN12C renal 82.3% | UO-31 renal 55.6% | TK-10 renal 55.1% | CAKI-1 renal 63.5% | A498 renal 82.1% | CCRF-CEM leukemia 71.2%

CCN(CC)c1ccc(/C=C/C(=O)c2ccc(Nc3nc(Nc4ccccc4)nc(Nc4ccccc4)n3)cc2)cc1
inactive: SK-MEL-2 melanoma 27.9% | EKVX NSCLC 31.5% | SN12C renal 74% | UO-31 renal 23.9% | TK-10 renal 59.3% | CAKI-1 renal 44% | A498 renal 30.3% | MOLT-4 leukemia 22.6%
active: CCRF-CEM leukemia 5.63%

COc1cc(-c2cc(-c3cccs3)c(C#N)c(N3CCOCC3)n2)cc(OC)c1OC
inactive: SK-MEL-2 melanoma 95.6% | EKVX NSCLC 88.1% | SN12C renal 77.9% | UO-31 renal 58.9% | TK-10 renal 92.5% | CAKI-1 renal 66.5% | A498 renal 66.4% | CCRF-CEM leukemia 38.8% | MOLT-4 leukemia 28.3%

CCOC(=O)c1cc(-c2ccc([N+](=O)[O-])cc2)n(-c2ccc(C(=O)O)c(O)c2)c1C
inactive: SK-MEL-2 melanoma 53.8% | EKVX NSCLC 55.3% | SN12C renal 72.7% | UO-31 renal 24.5% | TK-10 renal 101% | CAKI-1 renal 79.4% | A498 renal 76.4% | CCRF-CEM leukemia 50% | MOLT-4 leukemia 27.2%

C/C(=C(/c1ccc(Cl)cc1)c1ccc(OCCN2CCCC2)cc1)c1ccc(Cl)cc1
inactive: SK-MEL-2 melanoma 93.9% | EKVX NSCLC 90.7% | SN12C renal 85.5% | UO-31 renal 65.7% | TK-10 renal 94.6% | CAKI-1 renal 88.5% | A498 renal 97.9% | CCRF-CEM leukemia 61.7% | MOLT-4 leukemia 62.9%

Nc1c(C(=O)Nc2ccccc2Cl)sc2nc3c(cc12)C(O)CCC3 (centres undefined)
inactive: SK-MEL-2 melanoma 36.5% | EKVX NSCLC 40.7% | SN12C renal 59.7% | UO-31 renal 56.9% | TK-10 renal 45.8% | CAKI-1 renal 49.6% | A498 renal 18% | CCRF-CEM leukemia 17.7% | MOLT-4 leukemia 38.9%

Nc1ncnc2c1N=C(c1ccc3c(c1)OCO3)CC(c1cccc(Nc3ccnc4cc(Cl)ccc34)c1)N2 (centres undefined)
inactive: SK-MEL-2 melanoma 68.7% | EKVX NSCLC 62.2% | SN12C renal 50.7% | UO-31 renal 44% | TK-10 renal 65.7% | CAKI-1 renal 53.4% | A498 renal 61.5% | CCRF-CEM leukemia 21.5% | MOLT-4 leukemia 52.7%

CC(C)n1cnc2c(=S)nc[nH]c21
inactive: SK-MEL-2 melanoma 114% | EKVX NSCLC 98% | SN12C renal 108% | UO-31 renal 92% | TK-10 renal 109% | CAKI-1 renal 73.1% | A498 renal 127% | CCRF-CEM leukemia 90.9% | MOLT-4 leukemia 56.6%

CC(=O)[C@@H]1CCC=C2CC[C@]3(C)[C@@H](CC[C@@H]4[C@@]5(C)CCCNC(C)(C)[C@@H]5CC[C@]43C)[C@H]21
inactive: UO-31 renal 18.4% | A498 renal 69.8%
active: SK-MEL-2 melanoma -52.3% | EKVX NSCLC -47.8% | SN12C renal -87.9% | TK-10 renal -46.6% | CAKI-1 renal -92.5% | CCRF-CEM leukemia -23.4% | MOLT-4 leukemia -46.4%

COc1cccc([C@H]2c3[nH]c4ccccc4c3C[C@H]3C(=O)N(CCCCCCC(=O)NO)CC(=O)N23)c1
inactive: SK-MEL-2 melanoma 60.1% | EKVX NSCLC 82.6% | SN12C renal 62.8% | UO-31 renal 62.5% | TK-10 renal 87.6% | CAKI-1 renal 75.1% | A498 renal 75.6% | CCRF-CEM leukemia 14% | MOLT-4 leukemia 18.5%

C[C@]12CC[C@@H]3c4ccc(O)c([N+](=O)[O-])c4CC[C@H]3[C@@H]1CCC2=O
inactive: SK-MEL-2 melanoma 107% | EKVX NSCLC 58.5% | SN12C renal 101% | UO-31 renal 81.5% | TK-10 renal 89% | CAKI-1 renal 72.7% | A498 renal 141% | CCRF-CEM leukemia 110% | MOLT-4 leukemia 80.4%

O=C(Nn1c2c(sc1=Nc1ccccc1)C(=O)c1ccccc1C2=O)c1cc2ccc1CCc1ccc(cc1)CC2
inactive: SK-MEL-2 melanoma 75.2% | EKVX NSCLC 70.4% | SN12C renal 70.2% | UO-31 renal 33.6% | TK-10 renal 108% | ACHN renal 42.7% | CAKI-1 renal 32.1% | A498 renal 93.7% | CCRF-CEM leukemia 79.8% | MOLT-4 leukemia 83.3%

O=C1NCCC12CCN(c1c(Cl)cncc1-c1ccc(O)cc1)CC2
inactive: SK-MEL-2 melanoma 105% | EKVX NSCLC 86.4% | SN12C renal 99.6% | UO-31 renal 77.8% | TK-10 renal 86.9% | CAKI-1 renal 90.3% | A498 renal 85% | CCRF-CEM leukemia 98.9% | MOLT-4 leukemia 102%
